Data as given in PubChem BioAssay.
Activity calls are given as the source filed them. Unless noted, how the calls were made is not given here.

Columns and labels:
[1] = resazurin metabolic signal in HepG2 cells – cell-based, resazurin fluorescence, 24 h, PK04 Diversity Set, profiling panel (AID 1172); settings: HepG2 viability, higher = more signal
[2] = budding yeast growth changes without added modifier – OD600, strain BY4716, 24 h, basal condition, primary screen (AID 1173); settings: S. cerevisiae BY4716 growth, OD600, 24 h; higher = more signal, called active from +8 up or from −8 down
[3] = viability profiling in MM1S myeloma cells – cell-based, resazurin fluorescence, basal, 24 h, PK04 Diversity Set, profiling panel (AID 1174); settings: higher = more signal, called active from +8 up or from −8 down;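 further: MM1S multiple myeloma cell line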
[4] = molecular target: Dihydroorotate dehydrogenase (quinone), mitochondrial (Plasmodium falciparum (isolate 3D7)) (UniProt Q08210); experiment: inhibition of P. falciparum DHODH – biochemical, C-terminal His tag, absorbance 600 nm, primary screen (AID 1175); settings: PfDHODH enzyme, DCIP absorbance 600 nm; higher = more signal, called active from +8 up or from −8 down;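 further: recombinant parasite enzyme with a five histidine tag at its C terminus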
Chain of Dihydroorotate dehydrogenase (quinone), mitochondrial (Plasmodium falciparum (isolate 3D7)) (Q08210 whole entry, looked up): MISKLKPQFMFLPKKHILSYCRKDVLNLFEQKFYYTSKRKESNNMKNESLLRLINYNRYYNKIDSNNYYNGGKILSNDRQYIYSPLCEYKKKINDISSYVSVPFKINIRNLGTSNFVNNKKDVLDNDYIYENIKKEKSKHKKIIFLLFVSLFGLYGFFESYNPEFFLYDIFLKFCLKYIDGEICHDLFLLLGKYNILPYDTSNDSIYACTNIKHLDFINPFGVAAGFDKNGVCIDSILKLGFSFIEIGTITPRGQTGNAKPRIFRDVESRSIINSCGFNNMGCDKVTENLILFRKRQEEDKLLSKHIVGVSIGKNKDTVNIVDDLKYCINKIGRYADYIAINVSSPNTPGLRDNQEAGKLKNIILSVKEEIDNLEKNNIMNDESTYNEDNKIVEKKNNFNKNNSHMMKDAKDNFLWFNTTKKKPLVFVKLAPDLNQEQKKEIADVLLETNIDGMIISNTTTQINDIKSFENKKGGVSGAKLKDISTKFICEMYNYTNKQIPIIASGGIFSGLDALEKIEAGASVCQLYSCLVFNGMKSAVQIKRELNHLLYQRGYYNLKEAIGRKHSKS

[5] = inhibition of PAO1 biofilm formation – strain PAO1, LB-PBS medium, absorbance 600 nm, primary screen (AID 1176); settings: P. aeruginosa PAO1 growth/biofilm, A600, 12 h; higher = more signal
[6] = growth modulation of vineyard yeast isolate – strain RM11-1a, OD600, basal, 24 h, primary screen (AID 1177);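 further: cultures grown under basal conditions with no added stressor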; settings: S. cerevisiae RM11-1a growth, OD600, 24 h; higher = more signal, called active from +8 up or from −8 down
[7] = growth of efflux-deficient E. coli DRC39 – strain DRC39, OD650, 24 h, E. coli filamentation inducers, primary screen (AID 1178);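 further: growth measured as culture turbidity by optical density at 650 nm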; settings: E. coli DRC39 acrAB, higher = more signal, called active from +8 up or from −8 down
[8] = growth of efflux-deficient E. coli DRC39 – strain DRC39, OD650, 48 h, E. coli filamentation inducers, primary screen (AID 1179);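 further: screen aims at cell division blockers that make cells filament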; settings: E. coli DRC39 delta-acrAB growth, higher = more signal, called active from +8 up or from −8 down
[9] = viability profiling in RPMI8226 myeloma cells – cell-based, resazurin fluorescence, basal, 24 h, PK04 Diversity Set, profiling panel (AID 1180); settings: higher = more signal;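 further: RPMI8826 multiple myeloma cell line at 5000 cells per well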
[10] = molecular target: E3 ubiquitin-protein ligase XIAP (Homo sapiens) (UniProt P98170); experiment: small molecules binding XIAP protein – biophysical, small-molecule microarray, fluorescence 635 nm, primary screen (AID 1181); settings: higher = more signal;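 further: score merges 667 nm emission and signal to noise over triplicate slides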
Chain of E3 ubiquitin-protein ligase XIAP (Homo sapiens) (P98170 whole entry, looked up, the tested form may be a part): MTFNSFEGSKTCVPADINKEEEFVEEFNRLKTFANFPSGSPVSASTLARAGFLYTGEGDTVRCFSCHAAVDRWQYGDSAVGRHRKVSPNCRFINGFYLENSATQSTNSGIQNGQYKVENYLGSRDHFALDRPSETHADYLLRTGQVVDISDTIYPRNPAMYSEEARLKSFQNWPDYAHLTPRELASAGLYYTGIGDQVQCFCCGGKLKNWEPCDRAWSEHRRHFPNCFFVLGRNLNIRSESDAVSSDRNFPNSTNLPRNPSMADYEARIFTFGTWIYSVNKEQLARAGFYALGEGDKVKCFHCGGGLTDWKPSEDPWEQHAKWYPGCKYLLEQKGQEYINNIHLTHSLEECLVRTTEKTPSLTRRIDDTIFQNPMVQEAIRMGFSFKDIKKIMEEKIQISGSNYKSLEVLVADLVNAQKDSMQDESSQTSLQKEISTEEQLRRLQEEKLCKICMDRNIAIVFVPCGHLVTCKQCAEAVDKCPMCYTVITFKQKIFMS

[11] = test system: XIP peptide (Xip251-270) binding; experiment: XIP fragment 251-270 binding compounds – biochemical, small-molecule microarray, fluorescence 635/667 nm, 0.1 µg/mL protein, primary screen (AID 1182); settings: fluorescent protein binding, 635 nm, higher = more signal, called active from +8 up or from −8 down
[12] = test system: XIP peptide (Xip251-270); experiment: compounds binding XIP fragment 251-270 – biochemical, small-molecule microarray, fluorescence 635/667 nm, 0.5 µg/mL protein, primary screen (AID 1183); settings: fluorescence 635 nm, higher = more signal
[13] = blood-stage malaria parasite viability loss – strain 3D7, DAPI fluorescence, 100 nL, primary screen (AID 1184);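 further: parasites grown inside human red blood cells in medium with human serum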; settings: P. falciparum 3D7 growth, 3 d, higher = more signal
[14] = molecular target: Homeobox protein Hox-A13 (Mus musculus) (UniProt Q62424); experiment: disruptors of Hoxa13 oligonucleotide interaction – biochemical, fluorescence polarization, labeled oligonucleotide, primary screen (AID 1185); settings: Hoxa13:DNA binding, 15 min, higher = more signal, called active from +8 up or from −8 down
Chain of Homeobox protein Hox-A13 (Mus musculus) (Q62424 whole entry, looked up): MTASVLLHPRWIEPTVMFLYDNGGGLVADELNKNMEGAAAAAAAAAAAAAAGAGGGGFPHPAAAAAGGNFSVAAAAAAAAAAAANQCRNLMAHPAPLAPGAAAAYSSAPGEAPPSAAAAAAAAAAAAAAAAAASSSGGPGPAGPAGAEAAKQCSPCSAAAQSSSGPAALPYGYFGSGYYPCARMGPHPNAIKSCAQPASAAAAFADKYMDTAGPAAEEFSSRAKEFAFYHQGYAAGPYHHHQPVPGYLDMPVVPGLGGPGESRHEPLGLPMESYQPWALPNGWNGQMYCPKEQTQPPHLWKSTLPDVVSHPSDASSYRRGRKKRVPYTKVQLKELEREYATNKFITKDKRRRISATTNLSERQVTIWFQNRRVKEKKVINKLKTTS

[15] = blockers of DNA damage checkpoint Chk1 activation – imaging, HeLa, hydroxyurea, phospho-Chk1 antibody, percent positive cells, primary screen (AID 1186); settings: hydroxyurea-induced phospho-Chk1 immunofluorescence imaging, higher = more signal
[16] = blockers of DNA damage checkpoint Chk1 activation – imaging, HeLa, hydroxyurea, phospho-Chk1 nuclear intensity, primary screen (AID 1187); settings: hydroxyurea-induced phospho-Chk1 immunofluorescence imaging, higher = more signal

SMILES	z-score [1]	z-score [2]	z-score [3]	composite z-score [4]	z-score [5]	z-score [6]	z-score [7]	z-score [8]	z-score [9]	composite z-score [10]	composite z-score [11]	composite z-score [12]	z-score [13]	z-score [14]	z-score [15]	z-score [16]
COCCOC(=O)N1C(=O)[C@@]2(c3cc(C#CCCO)ccc31)[C@H](C(=O)NC[C@H](O)c1ccccc1)[C@H]1C(=O)O[C@H](c3ccccc3)[C@H](c3ccccc3)N1[C@@H]2c1ccc(O)cc1	0.816	0.562 (inactive)	0.858 (inactive)	1.34 (inactive)	0.29 (inactive)	1.36 (inactive)	1.01 (inactive)	0.887 (inactive)	1.04	-0.0126	-0.246 (inactive)	0.692	0.363	-3.53 (inactive)	-0.392 (inactive)	-0.542 (inactive)
O=c1cccc(C=Cc2ccccc2)o1	0.266	-2.09 (inactive)	0.835 (inactive)	0.0681 (inactive)	-0.212 (inactive)	-0.0064 (inactive)	-0.131 (inactive)	0.761 (inactive)	-0.0628	-0.248	-0.707 (inactive)	-0.764	-0.907	-0.516 (inactive)	-0.0971 (inactive)	-0.0437 (inactive)
COCC(=C=CC[C@@H](O)c1ccc(CO)o1)CCO	0.59	-3.07 (inactive)	0.698 (inactive)	-9.96 (active)	0.862 (inactive)	-3.85 (inactive)	1.13 (inactive)	1.1 (inactive)	0.529	0.116	0.848 (inactive)	0.344	-1.61	-3.24 (inactive)	-1 (inactive)	-0.68 (inactive)
C=CCOC(=O)[C@@H]1[C@H]2C(=O)O[C@H](c3ccccc3)[C@H](c3ccccc3)N2[C@H](c2ccc(OCCOC(=O)[C@@H]3C[C@@H]4C(=O)NCC(=O)N4[C@@H]3c3cccc(OCCO)c3)cc2)[C@@]12C(=O)Nc1ccc(I)cc12	0.0068	1.24 (inactive)	0.132 (inactive)	-0.173 (inactive)	2.17 (inactive)	1.65 (inactive)	0.451 (inactive)	0.17 (inactive)	0.487	0.0586	0.567 (inactive)	0.765	-1.6	0.8 (inactive)	1.07 (inactive)	0.783 (inactive)
